Data on 44 sequences can be found in PMC10726135, “HNF4α isoforms regulate the circadian balance between carbohydrate and lipid metabolism in the liver”.

In all, about 18,000 sequences were measured (“log2 normalized intensity”: median about 0.36, highest 2% from about 7.3 on). Only a selection was taken, and the highest values are over-represented in it overall.

In the test the target is T1, HNF4alpha8 (COS-7 nuclear extract) (Homo sapiens, UniProt P41235-5 1-452).
T1 sequence: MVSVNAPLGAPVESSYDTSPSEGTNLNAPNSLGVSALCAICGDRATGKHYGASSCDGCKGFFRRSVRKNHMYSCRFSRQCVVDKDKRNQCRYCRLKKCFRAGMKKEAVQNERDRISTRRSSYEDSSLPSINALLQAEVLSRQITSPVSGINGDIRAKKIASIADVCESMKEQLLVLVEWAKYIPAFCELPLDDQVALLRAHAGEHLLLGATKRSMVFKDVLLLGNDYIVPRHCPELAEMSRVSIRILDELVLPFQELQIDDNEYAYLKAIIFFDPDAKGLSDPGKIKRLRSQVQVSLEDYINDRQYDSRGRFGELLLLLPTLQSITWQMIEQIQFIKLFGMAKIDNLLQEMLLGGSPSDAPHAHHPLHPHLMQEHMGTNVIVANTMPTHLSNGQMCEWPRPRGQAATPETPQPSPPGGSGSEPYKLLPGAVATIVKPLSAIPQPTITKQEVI
Briefly: protein-binding microarray; COS-7 nuclear extract on double-stranded Agilent 4x180k PBM; binding buffer, salt, pH and temperature not given in the material; high values mean tight binding. Particulars: chain copies: 2; label: 3' end of strand 1 on the slide; dsDNA, one strand shown. A digest of the protocol: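 A human HNF4α isoform was expressed in COS-7 cells by transient CaPO4 transfection, and nuclear extracts were prepared. These were applied to a custom Agilent SurePrint G3 4x180k array carrying ~44,000 test sequences in quadruplicate as double-stranded ~60-nt oligonucleotides, and an Agilent G2565CA scanner imaged bound HNF4α at 2-µm resolution. The background-corrected, normalized gProcessedSignal from Agilent software was used as the binding signal.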
Consider “TCTTCAGGCTGGGGCCCCATCGACCTTTGCGCCTAGGGAGATTAGAGTATCGGTCGA”, for which the binding signal was 7.4 log2 normalized intensity.

In the case of “AAATGAAGTGGTATCCTGCAGTCAGTCTGAGCCTAGGGAGATTAGAGTATCGGTCGA”, the binding signal came out at -0.508 log2 normalized intensity.

For “CCAAAGTCCAAAGTCCAGTCTTATCTGAGAGCCTAGGGAGATTAGAGTATCGGTCGA”, the binding signal was 7.93 log2 normalized intensity.

For “GCTTATCTGGGAGGGGGAGGTTTTGTGTCTGCCTAGGGAGATTAGAGTATCGGTCGA”, the binding signal was 0.884 log2 normalized intensity.

Turning to “GTGCAAAGGCCTTAAAGTGTAAATATTTGAGCCTAGGGAGATTAGAGTATCGGTCGA”, the binding signal was 0.546 log2 normalized intensity.

Turning to “ACCCAGGTGTGTTGCAACTTTGACTATAGCGCCTAGGGAGATTAGAGTATCGGTCGA”, the binding signal is 0.342 log2 normalized intensity.

Take “TATTTACATACCTTAGGCTGTGCATATTGGGCCTAGGGAGATTAGAGTATCGGTCGA”: the binding signal amounted to 0.994 log2 normalized intensity.

For “ATTCCCTCCAGCAGGGGATGCCCTTTGACCGCCTAGGGAGATTAGAGTATCGGTCGA”, the binding signal came to 9.35 log2 normalized intensity.

In the case of “GGTTGTAAAATGAGGTCAGCATGGTGGGAGGCCTAGGGAGATTAGAGTATCGGTCGA”, the binding signal was 1.04 log2 normalized intensity.

“GAATGTTGAACCTTTCTTTGTCTTTGCAATGCCTAGGGAGATTAGAGTATCGGTCGA”: the binding signal came to 1.98 log2 normalized intensity.

With “TGAATTCTGCAGCAGATGGCCAGCCTTTGGGCCTAGGGAGATTAGAGTATCGGTCGA”, the binding signal came to -0.939 log2 normalized intensity.

For “GGGGCAGAGTGAGCAGCACTTTTGGAGTTTGCCTAGGGAGATTAGAGTATCGGTCGA”, the binding signal came to 2.17 log2 normalized intensity.

On to “GAGACAACTGCAACAGGAGGACCTCTGGATGCCTAGGGAGATTAGAGTATCGGTCGA”, for which the binding signal was found to be -0.854 log2 normalized intensity.

In the case of “GGATTATGGAGATGGAGATGGCCTGGAGGTGCCTAGGGAGATTAGAGTATCGGTCGA”, the binding signal is 0.909 log2 normalized intensity.

For “TCTGGTGCCAAGGAGCCTCTGCAACCTTTGGCCTAGGGAGATTAGAGTATCGGTCGA”, the binding signal is 3.43 log2 normalized intensity.

Take “TTTCAACATTTAACTTAACCACTCAATCAGGCCTAGGGAGATTAGAGTATCGGTCGA”: the binding signal stood at -0.86 log2 normalized intensity.

Take “GACTCATCTCCAAACGAGACTTTGGACTTTGCCTAGGGAGATTAGAGTATCGGTCGA”: the binding signal was found to be 9.58 log2 normalized intensity.

In the case of “GGAATCTTGCCCTGTCGCCCAGGCTGGAATGCCTAGGGAGATTAGAGTATCGGTCGA”, the binding signal was 1.58 log2 normalized intensity.

Take “TCTGCTTGCCATTAATGAAAACTGCACTTCGCCTAGGGAGATTAGAGTATCGGTCGA”: the binding signal is 2.38 log2 normalized intensity.

Consider “AATATCTCAGCACATGGCAGTGTACACTAGGCCTAGGGAGATTAGAGTATCGGTCGA”, for which the binding signal was 0.805 log2 normalized intensity.

As to “CCCTCTGAGTGTTTGACCTTTCACCCAGAAGCCTAGGGAGATTAGAGTATCGGTCGA”, the binding signal was 7.2 log2 normalized intensity.

On to “TGCAAGTTACCTTGGGGTCAAAGTACATCCGCCTAGGGAGATTAGAGTATCGGTCGA”, for which the binding signal was determined as 9.54 log2 normalized intensity.

With “TGTGAAGAGTGTGGACTTTCACCTCCACCAGCCTAGGGAGATTAGAGTATCGGTCGA”, the binding signal amounted to 6.7 log2 normalized intensity.

In the case of “TCAGAGGAATGTCTGACCAACCTGTCCAAAGCCTAGGGAGATTAGAGTATCGGTCGA”, the binding signal was -0.555 log2 normalized intensity.

Take “TGCTGGAGATGAGGCTCAGACCTGACCTTTGCCTAGGGAGATTAGAGTATCGGTCGA”: the binding signal was 7.17 log2 normalized intensity.

Take “AAAAAATGGGCAAAGGACAATAATGAATAAGCCTAGGGAGATTAGAGTATCGGTCGA”: the binding signal was found to be -0.651 log2 normalized intensity.

In the case of “TGAATATGTACATGGACTTTGAACCAAGATGCCTAGGGAGATTAGAGTATCGGTCGA”, the binding signal is 8.87 log2 normalized intensity.

As to “TTGGACTTTGGTCATCCTTTACTTTCCCAAGCCTAGGGAGATTAGAGTATCGGTCGA”, the binding signal amounted to 6.14 log2 normalized intensity.

Consider “CTTCTTTGAAAGTTTGGTGGACTTTGGCCGGCCTAGGGAGATTAGAGTATCGGTCGA”, for which the binding signal is 10.1 log2 normalized intensity.

On to “ATCCCCCACACCGAGATAGTAGAGATAGTGGCCTAGGGAGATTAGAGTATCGGTCGA”, for which the binding signal came out at 2.5 log2 normalized intensity.

With “GGTTGCACTCTGGTGCCCTCTGAGTGTTTGGCCTAGGGAGATTAGAGTATCGGTCGA”, the binding signal was determined as 2.54 log2 normalized intensity.

Turning to “AAGCTATTCACTTTTTGGCCTTTGGCTGTTGCCTAGGGAGATTAGAGTATCGGTCGA”, the binding signal turned out to be 3.01 log2 normalized intensity.

“AGAGCAAGGGTCAAGGGTCATTTGTTTTTAGCCTAGGGAGATTAGAGTATCGGTCGA”: the binding signal is 6.31 log2 normalized intensity.

Take “TGTGCTGCCCCCGATAGCACTATTAGTCTTGCCTAGGGAGATTAGAGTATCGGTCGA”: the binding signal was determined as 3.06 log2 normalized intensity.

Regarding “CCCCCACTGCCTGACCCCAAGTAATAGCCGGCCTAGGGAGATTAGAGTATCGGTCGA”, the binding signal was determined as 5.69 log2 normalized intensity.

For the sequence “TAGTTAGAGTCACTGATAAGTCTGCTTGCCGCCTAGGGAGATTAGAGTATCGGTCGA”, the binding signal came to -0.858 log2 normalized intensity.

Take “GTGGACTTTGCCTGCCCATCCCGTGGACTCGCCTAGGGAGATTAGAGTATCGGTCGA”: the binding signal came out at 4.49 log2 normalized intensity.

Take “CCATCCTACAGGGTATGAATTTAACCTTTGGCCTAGGGAGATTAGAGTATCGGTCGA”: the binding signal came to 4.92 log2 normalized intensity.

On to “GCTTGGCAAACATTTCACTTTGCTCCCTCCGCCTAGGGAGATTAGAGTATCGGTCGA”, for which the binding signal worked out at 2.18 log2 normalized intensity.

Consider “CACTCTGGTGCCCTCTGAGTGTTTGACCTTGCCTAGGGAGATTAGAGTATCGGTCGA”, for which the binding signal turned out to be 5.61 log2 normalized intensity.

Regarding “TCCGCTTGCCTGAGGGTCATGACTAAAGCAGCCTAGGGAGATTAGAGTATCGGTCGA”, the binding signal was found to be 1.13 log2 normalized intensity.

For “ACCAAAACCAAGATAGTGACGGAGGTGACCGCCTAGGGAGATTAGAGTATCGGTCGA”, the binding signal amounted to 1.88 log2 normalized intensity.

As for “GCAGGGGATGCCCTTTGACCTCTGCTTCCTGCCTAGGGAGATTAGAGTATCGGTCGA”, the binding signal is 8.67 log2 normalized intensity.

In the case of “AATAGCCCCAAATTCCTTTCAAACTGTATTGCCTAGGGAGATTAGAGTATCGGTCGA”, the binding signal came out at 1.37 log2 normalized intensity.
